The list is not random: actives were taken first. Their share in the collection is about 19%.
HepG2 tox: qHTS for Inhibitors of TGF-b: Cytotox Counterscreen; HepG2 CAGA-GFP viability, ATP luminescence, 18 h; Potency, µM (doses to about 46.1 µM), inactives show at the highest dose activity change, negative = cytotoxicity, most hits filed as cytotoxic; hit rate 0.76% among 410,000; AID 588856, 2011; further: potency means the concentration at half of the fitted maximal effect
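HepG2 CAGA-GFP cells (1000/well, DMEM with 1% FBS) received compound, then TGF-beta at 500 pg/mL final, and were incubated 18 hours at 37 degrees C. Viability was read by CellTiter-Glo luminescence. Media-only wells were set as complete cell-killing and DMSO as no toxicity.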
TDP1 cell noCPT: qHTS for Inhibitors of human tyrosyl-DNA phosphodiesterase 1 (TDP1): qHTS in cells in absence of CPT; DT40 Tdp1-/- hTDP1 cells, no CPT, ATP luminescence, 48 h; Potency, µM (titrated, usually from 46.2 µM), without a hit: top-dose activity change, negative = growth inhibition, actives largely listed as inhibitors; hit rate 15% among 420,000; further: potency means the concentration at half of the fitted maximal effect; on the % scale 0 is the no-effect control and ±100 the full control effect; nearly all actives have a fitted effect of over 55% in size
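Stably hTDP1-transfected Tdp1-null chicken DT40 cells were treated with library compounds minus camptothecin and grown for at least 48 hr at 37 °C, after which cellular ATP was quantified by luminescence.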
DT40 TDP1 CPT: qHTS for Inhibitors of human tyrosyl-DNA phosphodiesterase 1 (TDP1): qHTS in cells in presence of CPT; hit rate 12% among 420,000; AID 686979, 2013; Potency, µM (titrated, usually from 46.2 µM), inactives show top-dose activity change, negative = growth inhibition, hits mostly inhibitors; chicken DT40 Tdp1-/-;hTDP1 cells + 20 nM CPT, ATP luminescence, 48 h; further: potency means the concentration at half of the fitted maximal effect; on the % scale 0 is the no-effect control and ±100 the full control effect; nearly all actives have a fitted effect of over 55% in size
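Chicken DT40 Tdp1-/- cells stably complemented with human TDP1 were seeded at 400 cells/well in medium containing 20 nM camptothecin, exposed to pin-transferred compounds, and grown at 37 °C for at least 48 hr. Viability was read as ATP luminescence.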
IL-1B inflam inh: qHTS for Inhibitors of Inflammasome Signaling: IL-1-beta AlphaLISA Primary Screen. hit rate 4.7% among 360,000. activity change, % at 57.5 µM. AID 743279, 2014. THP-1 LPS/ATP IL-1B secretion, AlphaLISA, 16 h; stronger effect = lower value; in the data active means activity change below about -50%; inconclusive means mostly about -30% to -49%; further: on the % scale 0 is the no-effect control and ±100 the full control effect
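THP-1 cells pretreated 1 hr with compounds (up to 57.5 uM final), then stimulated with LPS (250 ng/mL final) plus ATP (1.25 mM final); secreted IL-1B measured by AlphaLISA after 16 hr, decreased signal indicating inhibition.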
TGFb inhibitor: qHTS for Inhibitors of TGF-b | HepG2 CAGA-GFP TGF-b/SMAD3 reporter, GFP fluorescence, 18 h; TGF-beta stimulated, 500 pg/mL final | Potency, µM (titrated, usually from 46.1 µM), for inactives: at the top dose activity, negative = inhibition, most hits filed as inhibitors | hit rate 1.2% among 410,000; further: potency means the concentration at half of the fitted maximal effect; on the % scale 0 is the no-effect control and ±100 the full control effect; nearly all actives have a fitted effect of over 65% in size
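First, reporter cells (HEPG2 CAGA-GFP) rested 2 h at 37 degrees C. Next, compounds were pinned in and TGF-beta added to 500 pg/mL final. After 18 h, GFP was imaged per cell and summed per well.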
ASM inhibitor: Inhibitors of Secretory Acid Sphingomyelinase (S-ASM): qHTS. Sphingomyelin phosphodiesterase (Homo sapiens), P17405. placental ASM, HMU-PC fluorogenic substrate, 60 min. Potency, µM (top dose mostly 57.5 µM), without a hit: at the top dose activity change, negative = inhibition, hits mostly inhibitors. hit rate 0.006% among 340,000. AID 504937, 2011; further: potency means the concentration at half of the fitted maximal effect
Target sequence (P17405 47-631 limits assumed): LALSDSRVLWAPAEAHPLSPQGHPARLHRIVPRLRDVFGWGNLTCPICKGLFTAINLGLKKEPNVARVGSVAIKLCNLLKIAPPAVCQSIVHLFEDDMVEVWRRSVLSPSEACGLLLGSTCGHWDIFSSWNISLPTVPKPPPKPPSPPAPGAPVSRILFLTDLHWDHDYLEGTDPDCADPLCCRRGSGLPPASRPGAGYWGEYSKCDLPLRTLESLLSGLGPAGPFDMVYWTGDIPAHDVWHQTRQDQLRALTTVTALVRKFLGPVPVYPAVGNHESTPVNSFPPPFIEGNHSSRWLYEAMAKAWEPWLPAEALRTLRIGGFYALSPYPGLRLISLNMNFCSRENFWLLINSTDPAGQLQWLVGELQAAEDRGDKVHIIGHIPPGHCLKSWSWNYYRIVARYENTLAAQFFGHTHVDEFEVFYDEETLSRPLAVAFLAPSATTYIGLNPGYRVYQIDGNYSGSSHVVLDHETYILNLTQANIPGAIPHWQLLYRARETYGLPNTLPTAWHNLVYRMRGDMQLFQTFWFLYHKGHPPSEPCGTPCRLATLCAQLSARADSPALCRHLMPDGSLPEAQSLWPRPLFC
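HMU-PC0 cleavage (9 uM final) by human placental ASM, 60 min at 37 °C following 10 min compound exposure at RT; stopped at pH 10, fluorescence Ex 386/Em 447 nm.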
Numbers without * were called inactive; ? = inconclusive; · = no result shown; [ ] = another dose, or the depositor's remark. Unless noted, the call rests on the fitted dose curve; in most records, active means well fitted curve in the direction sought with a large enough effect; inconclusive means small, poorly fitted or top-dose-only effect, or another doubt; inactive means no such curve, though single readings can be large; an effect the other way counts as inactive or inconclusive.

SMILES | HepG2 tox | TDP1 cell noCPT | DT40 TDP1 CPT | IL-1B inflam inh | TGFb inhibitor | ASM inhibitor
COc1cc(OC)cc(-c2cc3nc(C)c(CCC(=O)Nc4nc(C)cs4)c(C)n3n2)c1 | -10% | 10µM* | 18µM* | -13 | 4% | 4%
CC(=O)Nc1ccc(CN(C)c2c(C)nc3ccc(C(=O)N(C)Cc4ccco4)cn23)cc1 | 14% | ? | 16µM* | 10 | 4% | ·
COc1ccc(NS(=O)(=O)c2ccc3oc(Nc4ccc5c(c4)OCCO5)nc3c2)cc1 | -23% | 15µM* | ? | -10 | ? | -27%
Cc1ccc(S(=O)(=O)N2CCC(C(=O)NCC(C)(C)N3CCOCC3)CC2)c(C)c1 | 3% | -7% | -3% | -8 | 2% | 3%
CN(C)c1ccc(C(=O)/C=C/c2cccnc2)cc1 | -65% | ? | ? | -16 | ? | -13%
COCCCNC(=O)c1c(NC(=O)c2cc(=O)c3ccccc3o2)sc2c1CCCC2 | 8% | 5.2µM* | -17% | · | 33% | ·
O=Cc1ccccc1C=O | · | ? | 9.4µM* | · | · | ·
CC(C)(C)n1[nH]c2c3c(ccc2c1=O)C(=O)c1ccccc1C3=O | 6.3µM* | 7.3µM* | 8.2µM* | 0 | 10µM* | -2%
CN1C(=O)C(CC(=O)O)S/C1=N\N=C\c1ccc(O)cc1O (stereo unspecified) | -2% | 10% | -15% | 2 | -7% | 36%
Cc1ccc(C(O)c2ncc(-c3ccc4ccccc4c3)[nH]2)c(C)c1 (stereo unspecified) | -32% | -28% | ? | -1 | -10% | ·
CCCCC(=O)N(C)c1c(C)nc2ccc(C(=O)N(C)Cc3ccco3)cn12 | 0% | -18% | -20% | 26 | 24% | ·
COc1ccc(-c2c[n+]3c(n2-c2c(C)n(C)n(-c4ccccc4)c2=O)CCCCC3)cc1 | 2% | ? | -14% | 15 | 7% | 7%
CCS(=O)(=O)N1CCCc2cc(C(=O)Nc3cccc(C(C)=O)c3)ccc21 | -15% | 26µM* | ? | · | 23% | ·
CCCCCC(=O)Nc1ccc(N2CCN(CC)CC2)c(Cl)c1 | -19% | ? | 35µM* | -7 | 52% | 4%
CCOC(=O)[C@]12CCC=C1N(Cc1ccc(Cl)cc1Cl)C(=O)[C@H](CC(=O)N1CCSCC1)C2 | · | 16µM* | 23µM* | -23 | · | ·
O=C1CC(c2ccccc2)Sc2ccccc2N1 (stereo unspecified) | -24% | 10µM* | 13µM* | 0 | 4% | -1%
CC(=O)Nc1cccc(NC(=O)c2ccccc2Cl)c1 | -9% | 0% | -6% | 24 | 5% | ·
Cc1ccc(/C=C2\SC(=S)N(CCC(=O)N3CCOCC3)C2=O)cc1 | -23% | 18µM* | 16µM* | 12 | -1% | -8%
CN(C)c1ccc(/C(=N\O)c2ccccc2)cc1 | -43% | -17% | -8% | -11 | 22% | 1%
CCOC(=O)c1ccc(N2C(=O)CC(SCC(=O)Nc3ccc(S(N)(=O)=O)cc3)C2=O)cc1 (stereo unspecified) | -14% | ? | 23µM* | 2 | -6% | 3%

Compound activity as filed in PubChem.
